Experimental data reported in the supplement of paper PMC8975748.
Structures can show the parent of a compound that is named as a salt.

What follows are compounds tested on Saccharomyces cerevisiae BY4741 SeMeCo community (assay: z-score of subpopulation abundance vs DMSO median, subpopulation auxotrophic for LUM; higher = larger share of this subpopulation than in DMSO controls). Conditions: 10 µM; 24 h; SM minimal medium; subpopulation (auxotrophy): LUM.
Description: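 Fluorescent four-plasmid SeMeCo (self-establishing metabolically cooperating S. cerevisiae BY4741 community; plasmids pH-mRuby2, pL-mWasabi, pU-eCFP, pM-TagRFP657) was grown 24 h in minimal SM medium with each Selleck FDA-approved drug at 10 µM in 384-well plates. Cells were fixed and imaged by high-content confocal microscopy. For each auxotrophic subpopulation (and the prototroph), a z-score gives the deviation from the DMSO vehicle-control population median.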

| Compound | z-score of subpopulation abundance |
| --- | --- |
| COc1cc(/C=C/C(=O)N2CCN(CC(=O)N3CCCC3)CC2)cc(OC)c1OC [Cinepazide maleate] | -0.41 |
| O=C1CN2Cc3c(ccc(Cl)c3Cl)N=C2N1 [Anagrelide HCl] | -0.58 |
| CCCNC(C)C(=O)Nc1ccccc1C (stereo not given) [Prilocaine hydrochloride] | 0.73 |
| COC(=O)Nc1nc2cc(C(=O)c3ccccc3)ccc2[nH]1 [Mebendazole] | 0.4 |
| C[C@@H](CN1CC(=O)NC(=O)C1)N1CC(=O)NC(=O)C1 [Dexrazoxane HCl (ICRF-187, ADR-529)] | -0.98 |
| Cc1ccc(S(=O)(=O)NC(=O)NN2CC3CCCC3C2)cc1 (stereo not given) [Gliclazide] | -0.57 |
| Fc1ccc([C@@H]2CCNC[C@H]2COc2ccc3c(c2)OCO3)cc1 [Paroxetine mesylate] | -0.39 |
| C[C@@H](O)[C@H]1C(=O)N2C(C(=O)O)=C(S[C@@H]3CN[C@H](C(=O)Nc4cccc(C(=O)O)c4)C3)[C@H](C)[C@H]12 [Ertapenem sodium] | -0.18 |
| Cc1cccc(C#Cc2ccccc2)n1 | -0.34 |
| CCCCCCCCCC(=O)N[C@@H](Cc1c[nH]c2ccccc12)C(=O)N[C@H](CC(N)=O)C(=O)N[C@@H](CC(=O)O)C(=O)N[C@@H]1C(=O)NCC(=O)N[C@@H](CCCN)C(=O)N[C@@H](CC(=O)O)C(=O)N[C@H](C)C(=O)N[C@@H](CC(=O)O)C(=O)NCC(=O)N[C@H](CO)C(=O)N[C@@H]([C@H](C)CC(=O)O)C(=O)N[C@@H](CC(=O)c2ccccc2N)C(=O)O[C@@H]1C [Daptomycin] | 1.02 |
| C[C@]12CC[C@@H]3c4ccc(O)cc4CC[C@H]3[C@@H]1C[C@@H](O)[C@@H]2O [Estriol] | -0.23 |
| CN1[C@@H]2CC[C@H]1C[C@@H](OC(=O)c1c[nH]c3ccccc13)C2 [Tropisetron HCl] | 0.15 |
| Nc1ccc(S(N)(=O)=O)cc1 [Sulfanilamide] | -0.2 |
| Cc1nccn1CC1CCc2c(c3ccccc3n2C)C1=O (stereo not given) [Ondansetron HCl] | -0.9 |
| CC1(C)S[C@@H]2[C@H](NC(=O)[C@H](C(=O)O)c3ccsc3)C(=O)N2[C@H]1C(=O)O [Ticarcillin sodium] | 1.35 |
| O=C(O)c1cn(-c2ccc(F)cc2)c2cc(N3CCNCC3)c(F)cc2c1=O [Sarafloxacin HCl] | 0.54 |
| NC[C@@H]1O[C@H](O[C@H]2[C@@H](O)[C@H](O[C@@H]3[C@@H](O)[C@H](N)C[C@H](N)[C@H]3O[C@H]3O[C@H](CO)[C@@H](O)[C@H](O)[C@H]3N)O[C@@H]2CO)[C@H](N)[C@@H](O)[C@@H]1O [Paromomycin Sulfate] | 0.8 |
| COC(=O)Nc1nc2cc(Sc3ccccc3)ccc2[nH]1 [Fenbendazole] | 0.53 |
| Nc1ccc(/N=N/c2ccccc2)c(N)n1 [Phenazopyridine HCl] | -1.8 |
| COc1ccnc(C[S+]([O-])c2nc3cc(OC(F)F)ccc3[nH]2)c1OC (stereo not given) [Pantoprazole] | -0.41 |

| Compound | z-score of subpopulation abundance |
| --- | --- |
| CCCCCCCCCC(=O)NC1C(Oc2c3cc4cc2Oc2ccc(cc2Cl)C(OC2OC(CO)C(O)C(O)C2NC(C)=O)C2NC(=O)C(NC(=O)C4NC(=O)C4NC(=O)C(Cc5ccc(c(Cl)c5)O3)NC(=O)C(N)c3ccc(O)c(c3)Oc3cc(O)cc4c3)c3ccc(O)c(c3)-c3c(OC4OC(CO)C(O)C(O)C4O)cc(O)cc3C(C(=O)O)NC2=O)OC(CO)C(O)C1O (stereo not given) [Teicoplanin] | 0.85 |
| CCN(CC)CCOC(=O)c1ccc(N)cc1 [Procaine] | 0.13 |
| O=C1CN(/N=C/c2ccc(-c3ccc([N+](=O)[O-])cc3)o2)C(=O)N1 [Dantrolene sodium] | -0.73 |
| C=CCN1CCCC1CNC(=O)c1cc2nn[nH]c2cc1OC (stereo not given) [Alizapride HCl] | 0.44 |
| CC(C(=O)O)c1ccc2c(c1)CC(=O)c1ccccc1S2 (stereo not given) [Zaltoprofen] | -0.71 |
| O=C(O)c1ccccc1O [Salicylic acid] | -0.79 |
| CO/N=C(\C(=O)N[C@@H]1C(=O)N2C(C(=O)OC(C)OC(C)=O)=C(COC(N)=O)CS[C@H]12)c1ccco1 (stereo not given in full) [Cefuroxime axetil] | -0.64 |
| CC1(C)S[C@@H]2[C@H](NC(=O)COc3ccccc3)C(=O)N2[C@H]1C(=O)O [Penicillin V potassium salt] | -0.32 |
| CCn1cc(C(=O)O)c(=O)c2cnc(N3CCNCC3)nc21 [Pipemidic acid] | 0.73 |
| C[C@@H](O)[C@H]1C(=O)N2C(C(=O)O)=C([C@H]3CCCO3)S[C@H]12 [Faropenem Sodium] | 0.85 |
| Cc1cc(-c2ccc(/N=N/c3ccc4c(S(=O)(=O)O)cc(S(=O)(=O)O)c(N)c4c3O)c(C)c2)ccc1/N=N/c1ccc2c(S(=O)(=O)O)cc(S(=O)(=O)O)c(N)c2c1O [Evans Blue] | -5.24 |
| Cc1cc(=O)n(-c2ccccc2)n1C [Antipyrine] | 0.02 |
| C[C@@H]1C/C=C/C=C/C=C/C=C/[C@H](O[C@@H]2O[C@H](C)[C@@H](O)[C@H](N)[C@@H]2O)C[C@@H]2O[C@](O)(C[C@@H](O)C[C@H]3O[C@@H]3/C=C/C(=O)O1)C[C@H](O)[C@H]2C(=O)O [Natamycin] | 14.5 |
| CC(=O)NS(=O)(=O)c1ccc(N)cc1 [Sulfacetamide Sodium] | 0.63 |
| O=C1N=C(O)NC1(c1ccccc1)c1ccccc1 [Phenytoin Sodium] | -0.31 |
| Cc1c[nH]c(=O)[nH]c1=O [Thymine] | 0.24 |
| O=c1n(CCCN2CCN(c3cccc(Cl)c3)CC2)nc2ccccn12 [Trazodone HCl] | -0.51 |
| CN1CC(=O)N2[C@H](c3ccc4c(c3)OCO4)c3[nH]c4ccccc4c3C[C@@H]2C1=O [Tadalafil] | 1.95 |
| O=C1[C@@H]2[C@H]3CC[C@H](C3)[C@@H]2C(=O)N1C[C@@H]1CCCC[C@H]1CN1CCN(c2nsc3ccccc23)CC1 [lurasidone] | -0.46 |
| CS(=O)(=O)c1ccc([C@@H](O)[C@@H](CF)NC(=O)C(Cl)Cl)cc1 [Florfenicol] | -0.3 |
